For 40 sequences, PBM binding z-score results are on record in the supplement of paper PMC6555819.

This assay relates to VDR:RXRa (NR concentration 270 nM, RXRa partner concentration 90 nM). Nature of the assay: PBM binding z-score (relative to random genomic background probes); higher = stronger binding; sequences stand for … in GC…GCGATTGACAGCGTAGAATGAAGG
As to the method: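 Protein-binding microarray (Agilent 4x180K custom design, double-stranded 60-nt probes: 5' GC cap, 34-nt variable region, 24-nt constant primer region; full probe sequence given). Purified or IVT nuclear receptor:RXRα heterodimers (3:1 NR:RXRα, mostly 270:90 nM) or homodimers were incubated for 1 h in PBS with 2% milk and no ligand, then detected with Alexa488 antibodies. Fluorescence from o1-orientation probes (~5 replicates averaged) was converted to z-scores against 500 random hg19 background probes. Variable regions are seed direct-repeat (DR0–DR5) sites, all their single-nucleotide variants and half-site ablations.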
Take ATCGAAAGATCGAGGTGAGTATAGAGAAAGGGAA: the PBM binding z-score was -0.327.
The sequence TAGCCTAGGTCAGAGCGGGCCAGTATACGCTATA registered a PBM binding z-score of 0.36.
Under CGTCCAAGGTCAGCAGGTCAGTGTAAGCGACGTG stands 4.14; under CCTATTAGTTGACCATTAGGGCAACCGAAGCTCG, 0.563; under ACTACTAGTTGAGACGAGGGCAACCGATAGGTTG, 0.46.
Under TCTGCTGGGTCAGTTGGTCAGCTAACGAGCTGCC stands 0.238; under ACAGACAGGTGAGTGAAGGTAACTCTGCTGGACG, -0.344.
Under GCTTACGGGTCATAGGTTATAGCATGAATAGAAT stands 3.91; under CCGACTGGGGCAGAAAGGTTACCATACCATCCGG, 0.836.
CAAACTAGGTCACCGGATGGTCAAAGTCCGCATG: the PBM binding z-score stood at 2.78.
The value for TCTTGTAGATCAAGCAGCTTAAGAAAGCCTGAGT was 0.0668; that for GCAGACAGGTGAAACGTAGGTAACTCAGGGTGGC was -0.315; that for CCGAGTTGGTCAGGAGGTCACACACCGGATATGA was 4.19.
Under CCGACTGGGGCAAGGATACCATAACGCACAGCCA stands -0.596; under CCTTACGGGTCACTGACAGGTTATAGCCTTTGGA, 3.77; under CAAACTAGGTCACAGAGGTCAAAGCCCGTGCGTA, 7.81.
The value for TCATATAGGTAATACAGGAGAAAGTCGGCATCTA was 0.996; that for TCCATTAGTTGATTAGGGCAACCGAAACAGCGGA was 0.545.
Sequence ATACCAAGGTGATCGTGAGGTCGTTTATACTAAC came in with a PBM binding z-score of 3.6.
The value for ACTATTAGTTGAGACGAGGCCAACCGATAGGTTG was 0.333; that for CCGACTGGGGCAAAGGGTACCATACTCAGTACGA was 0.4; that for TCTAGTTGGTCACGGAGGTCACACAAGACGGGTA was 5.67.
GCTGCTAGGTCAGGGTGGTCAGCTAACGGGTACG came in with a PBM binding z-score of 1.25.
The value for GGAGACAGGTGAAACGCAGGTAACTCAGGGTGGC was -0.319; that for CTCGAAAGGTCGGTTGAGGTAAGTATACGGATAA was 1.57; that for CAAACTAGGTCAAGGACAAAGTCGGTTTGTGCCA was 1.79.
Under ATTGAAAGGTCGTGAGGTGAGTATACAGAAAGGC stands 3.71.
Under GCTTGTAGATCAAGGTTAAGAAGGACTAAGCTAA stands 0.438.
As to CGTACTGGGCCATTCAGAGGTCATTGATCATATG, the PBM binding z-score was found to be 4.27.
The value for CGTTCAAGGTCAAGGTCAGTGAAAGAGACTCGAA was 5; that for ATCTCTAGGTAAGACTCAGATCAGTGAAGAACGC was 0.238.
The value for CCTAGTTGGTCTAGGTCACACACGCTATAGGTAC was 1.42.
Under GCTGTTAGTTGAAAGGGCAACCGAATGATTCTCG stands 0.572; under ACTATTAGTTCAGACGAGGGCAACCGATAGGTTG, 2.84; under ACTAGCAGGCCAAGTTTGGGCCACTCAAACAAAG, -0.648.
With CAGCCCAGGTCAGGGCCAGTATAGGAGGAACGTT, the PBM binding z-score was found to be 0.803.
Under CCTACTGGGCCAAAAAAGTCATTGATGCCGATAA stands -0.174; under CGTCCAACGTCATAGGAGGTCAGTGAAGACAGAT, 2.06; under ACTAGTTGGTCAGCTGAGGTCAGACACAATTCGG, 3.07.
The value for TCATATAGGTAAAGGTGAAACTCGAACGATATGA was 0.901.
